# Test results reported in PubChem BioAssay.
# Calls of active or inactive are those of the source.
# What was measured:
# Albumin (Bos taurus) = Albumin (Bos taurus) (UniProt P02769); assay: compounds binding labelled BSA control protein – biochemical, small-molecule microarray, Alexa647 label, 635/667 nm fluorescence, artefact control for SMM control protein annotation, profiling panel (AID 1118); settings: BSA-A647 binding, fluorescence 635 nm, higher = more signal;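 also: score merges 667 nm emission intensity and signal-to-noise per printed compound spot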
# Albumin (Bos taurus), sequence (P02769 whole entry, looked up): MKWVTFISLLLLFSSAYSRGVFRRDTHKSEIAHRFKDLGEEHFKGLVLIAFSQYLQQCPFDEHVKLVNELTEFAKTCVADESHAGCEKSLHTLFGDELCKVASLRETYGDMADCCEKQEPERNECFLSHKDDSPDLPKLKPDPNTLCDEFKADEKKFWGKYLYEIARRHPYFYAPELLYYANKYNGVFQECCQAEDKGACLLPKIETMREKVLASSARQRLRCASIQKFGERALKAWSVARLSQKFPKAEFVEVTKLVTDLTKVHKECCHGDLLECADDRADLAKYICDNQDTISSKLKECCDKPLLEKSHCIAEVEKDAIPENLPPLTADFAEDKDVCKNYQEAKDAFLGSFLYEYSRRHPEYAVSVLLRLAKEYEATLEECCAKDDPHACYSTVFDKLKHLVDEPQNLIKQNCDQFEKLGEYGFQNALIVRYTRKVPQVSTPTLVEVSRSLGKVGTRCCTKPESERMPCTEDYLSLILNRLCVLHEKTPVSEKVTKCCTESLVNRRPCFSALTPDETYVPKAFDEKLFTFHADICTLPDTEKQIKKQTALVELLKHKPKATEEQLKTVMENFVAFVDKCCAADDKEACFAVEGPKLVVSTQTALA
# [1] = probe aXIP binding to arrayed compounds – biochemical, NeuroSMM set, 635/667 nm fluorescence, primary screen (AID 1119); settings: small-molecule microarray, higher = more signal, called active from +8 up or from −8 down;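 also: probe is the protein aXip251-270 applied at 1 µg/mL to compound-printed slides; binding of probe to printed compounds measured as 667 nm fluorescence plus signal to noise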
# [2] = probe aNOTCH3 binding on compound microarray – biochemical, small-molecule microarray, 635/667 nm fluorescence, primary screen (AID 1120); settings: higher = more signal;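 also: probe is a biotin-tagged antibody raised against NOTCH3 rather than NOTCH3 protein; score merges spot fluorescence near 667 nm with spot signal to noise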
# [3] = probe aNOTCH2 binding on compound microarray – biochemical, small-molecule microarray, 635/667 nm fluorescence, primary screen (AID 1121); settings: higher = more signal;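 also: score merges feature fluorescence read at 667 nm with its signal to noise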
# [4] = molecular target: Carbonic anhydrase 2 (Homo sapiens) (UniProt P00918); assay: compounds binding carbonic anhydrase 2 – biochemical, small-molecule microarray, Alexa647-labelled CAII, profiling panel (AID 1122); settings: CAII-A647 binding fluorescence, higher = more signal
# [5] = COS7 lysate on small-molecule microarray, probe aHis, 635 nm (AID 1123); settings: COS7 cell lysate, fluorescence, higher = more signal;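 also: z-score combines 667nm fluorescence intensity with signal-to-noise per printed compound spot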
# [6] = probe aLAP1 signal on lysate-treated microarray – cell lysate, small-molecule microarray, COS7 lysate, primary screen (AID 1124); settings: probe aLAP1, fluorescence, higher = more signal;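 also: lysate comes from COS7 cells expressing LAP1 and is applied at 0.3 µg/mL; score merges spot fluorescence near 667 nm with signal-to-noise over triplicate slides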
# Sam68 (KHDRBS1) = assay: compounds binding KHDRBS1 protein – biochemical, small-molecule microarray, 635 nm fluorescence, primary screen (AID 1125); settings: higher = more signal;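 also: score merges 667 nm channel intensity with signal to noise over triplicate slides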
# [7] = tested on: Chordin-like protein 2 (CHRDL2); assay: compounds binding chordin-like 2 – biochemical, small-molecule microarray, 635 nm fluorescence, primary screen (AID 1126); settings: fluorescence 635 nm, higher = more signal;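 also: printed compound slides probed with Chrdl2 protein at 4 µg/mL for 1 h at 4 C; score merges 667 nm emission intensity with signal to noise over three replicate slides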
# [8] = molecular target: Concanavalin-A (Canavalia ensiformis) (UniProt P02866); assay: compounds binding concanavalin A lectin – biochemical, small-molecule microarray, Alexa647 label, 635 nm, artefact control for SMM control protein annotation, primary screen (AID 1127); settings: ConA-A647 binding fluorescence, higher = more signal;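 also: z combines 667 nm emission intensity with signal-to-noise across three replicate slides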
# Concanavalin-A (Canavalia ensiformis), sequence (P02866 whole entry, looked up): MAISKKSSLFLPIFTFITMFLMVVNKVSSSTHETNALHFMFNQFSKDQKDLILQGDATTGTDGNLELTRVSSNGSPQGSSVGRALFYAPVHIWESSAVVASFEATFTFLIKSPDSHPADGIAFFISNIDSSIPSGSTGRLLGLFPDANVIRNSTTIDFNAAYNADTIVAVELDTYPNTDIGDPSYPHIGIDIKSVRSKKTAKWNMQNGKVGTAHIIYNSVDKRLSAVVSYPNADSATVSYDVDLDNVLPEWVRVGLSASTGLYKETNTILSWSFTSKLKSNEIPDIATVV
# [9] = compounds binding Alexa647 anti-His antibody – biochemical, small-molecule microarray, 635 nm fluorescence, artefact control for SMM control protein annotation, primary screen (AID 1128); settings: higher = more signal;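 also: score merges feature fluorescence with signal-to-noise for each printed compound spot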
# [10] = tested on: Human papillomavirus type 1a E7 protein (residues 1-88); assay: HPV1a E7 small-molecule binders, primary screen, biochemical, small-molecule microarray, residues 1-88, 635 nm (AID 1129); settings: small-molecule microarray binding, fluorescence 635 nm; higher = more signal
# [11] = molecular target: Focal adhesion kinase 1 (Homo sapiens) (UniProt Q05397); assay: PTK2 protein binding on printed compound slides – biochemical, small-molecule microarray, 635/667 nm fluorescence, BSA, DTT, primary screen (AID 1130); settings: 635 nm fluorescence, higher = more signal;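 also: composite of spot emission at 667 nm and signal to noise over triplicate slides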
# Focal adhesion kinase 1 (Homo sapiens), sequence (Q05397 whole entry, looked up): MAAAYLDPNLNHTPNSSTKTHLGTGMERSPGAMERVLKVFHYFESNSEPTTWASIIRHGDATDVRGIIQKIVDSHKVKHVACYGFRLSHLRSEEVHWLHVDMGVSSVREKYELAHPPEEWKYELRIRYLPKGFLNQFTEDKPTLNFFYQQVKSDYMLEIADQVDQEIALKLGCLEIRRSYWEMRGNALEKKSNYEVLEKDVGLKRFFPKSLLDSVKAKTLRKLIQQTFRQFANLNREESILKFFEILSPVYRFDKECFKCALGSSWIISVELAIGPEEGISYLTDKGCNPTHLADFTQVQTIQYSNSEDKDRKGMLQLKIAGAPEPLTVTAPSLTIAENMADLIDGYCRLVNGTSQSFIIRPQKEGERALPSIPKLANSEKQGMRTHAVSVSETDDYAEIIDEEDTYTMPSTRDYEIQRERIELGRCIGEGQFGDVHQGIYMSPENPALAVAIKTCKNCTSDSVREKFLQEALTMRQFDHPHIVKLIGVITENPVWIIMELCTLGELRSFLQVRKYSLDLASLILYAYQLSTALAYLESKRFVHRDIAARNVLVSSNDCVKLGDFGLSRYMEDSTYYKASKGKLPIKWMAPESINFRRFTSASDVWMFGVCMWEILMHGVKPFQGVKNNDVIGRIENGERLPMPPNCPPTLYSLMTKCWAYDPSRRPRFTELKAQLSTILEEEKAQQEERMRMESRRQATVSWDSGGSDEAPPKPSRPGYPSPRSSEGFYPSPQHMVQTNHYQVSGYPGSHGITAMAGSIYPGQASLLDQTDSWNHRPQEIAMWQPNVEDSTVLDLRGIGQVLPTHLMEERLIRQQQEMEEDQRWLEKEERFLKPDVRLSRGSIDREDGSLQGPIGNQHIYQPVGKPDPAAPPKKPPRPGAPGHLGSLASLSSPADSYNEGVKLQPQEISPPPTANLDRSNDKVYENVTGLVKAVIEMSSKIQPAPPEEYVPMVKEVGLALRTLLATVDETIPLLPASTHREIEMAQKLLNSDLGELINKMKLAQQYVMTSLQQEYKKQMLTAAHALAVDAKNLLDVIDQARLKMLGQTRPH
# [12] = tested on: Fibrinogen (Alexa647-labelled); assay: Alexa647-fibrinogen binding to printed small molecules – biochemical, small-molecule microarray, 635/667 nm fluorescence, artefact control for SMM control-protein annotation, profiling panel (AID 1131); settings: fibrinogen-A647 binding fluorescence, higher = more signal;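 also: z-score merges 667 nm fluorescence with per-spot signal-to-noise over triplicate slides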
# [13] = molecular target: Follistatin (Homo sapiens) (UniProt P19883); assay: FST protein binding to printed compounds – biochemical, small-molecule microarray, 635/667 nm fluorescence, primary screen (AID 1132); settings: 635 nm fluorescence, higher = more signal
# Follistatin (Homo sapiens), sequence (P19883 whole entry, looked up): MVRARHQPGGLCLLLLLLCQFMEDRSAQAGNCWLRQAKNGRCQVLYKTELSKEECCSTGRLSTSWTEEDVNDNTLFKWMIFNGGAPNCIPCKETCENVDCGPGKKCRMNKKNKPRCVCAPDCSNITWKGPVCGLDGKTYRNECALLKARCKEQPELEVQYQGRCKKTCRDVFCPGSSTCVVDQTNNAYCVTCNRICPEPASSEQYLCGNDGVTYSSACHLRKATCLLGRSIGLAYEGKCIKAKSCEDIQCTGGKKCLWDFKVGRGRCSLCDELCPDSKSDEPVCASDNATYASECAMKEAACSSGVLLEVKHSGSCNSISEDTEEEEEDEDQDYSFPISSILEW
# [14] = molecular target: Fibroblast growth factor 2 (Homo sapiens) (UniProt P09038); assay: basic fibroblast growth factor binding to printed compounds – biochemical, small-molecule microarray, 635/667 nm fluorescence, primary screen (AID 1133); settings: FGF2, fluorescence 635/667, higher = more signal
# Fibroblast growth factor 2 (Homo sapiens), sequence (P09038 whole entry, looked up): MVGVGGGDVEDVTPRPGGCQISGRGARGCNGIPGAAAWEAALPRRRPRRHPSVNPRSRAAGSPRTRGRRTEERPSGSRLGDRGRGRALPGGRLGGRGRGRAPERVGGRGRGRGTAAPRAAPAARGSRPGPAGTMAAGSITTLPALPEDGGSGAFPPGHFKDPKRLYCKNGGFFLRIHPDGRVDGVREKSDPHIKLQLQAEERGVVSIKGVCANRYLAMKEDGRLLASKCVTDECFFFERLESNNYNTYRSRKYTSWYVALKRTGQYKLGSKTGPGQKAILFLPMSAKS
# [15] = JC-1 mitochondrial potential readout, lung cancer cells – cell-based, A549, JC-1 fluorescence, basal, 24 h, 100 nL, profiling panel (AID 1138); settings: higher = more signal;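 also: A549 lung adenocarcinoma cells under basal conditions with no added stimulus; test concentration not given here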
# Lefty1 = Lefty1 protein binding to printed compounds – biochemical, small-molecule microarray, 635/667 nm fluorescence, primary screen (AID 1139); settings: fluorescence 635/667, higher = more signal
# [16] = tested on: wheat germ agglutinin (Triticum aestivum), Alexa647-labelled; assay: Alexa647-WGA lectin binding to printed small molecules – biochemical, small-molecule microarray, 635/667 nm fluorescence, artefact control for SMM control-protein annotation, profiling panel (AID 1140); settings: WGA-A647 binding, 635 nm fluorescence, higher = more signal;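 also: score merges 667 nm feature emission with signal to noise over triplicate slides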
# [17] = molecular target: Luciferin 4-monooxygenase (Photinus pyralis) (UniProt P08659); assay: inhibition of purified Photinus pyralis luciferase – biochemical, luminescence, purified enzyme, 2006 set, primary screen (AID 1141); settings: purified firefly luciferase, SteadyGlo luminescence, 30 min; higher = more signal, called active from +8 up or from −8 down;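 also: cell-free assay with purified firefly luciferase at 100 ng per well in PBS; test concentration not given here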
# Luciferin 4-monooxygenase (Photinus pyralis), sequence (P08659 whole entry, looked up): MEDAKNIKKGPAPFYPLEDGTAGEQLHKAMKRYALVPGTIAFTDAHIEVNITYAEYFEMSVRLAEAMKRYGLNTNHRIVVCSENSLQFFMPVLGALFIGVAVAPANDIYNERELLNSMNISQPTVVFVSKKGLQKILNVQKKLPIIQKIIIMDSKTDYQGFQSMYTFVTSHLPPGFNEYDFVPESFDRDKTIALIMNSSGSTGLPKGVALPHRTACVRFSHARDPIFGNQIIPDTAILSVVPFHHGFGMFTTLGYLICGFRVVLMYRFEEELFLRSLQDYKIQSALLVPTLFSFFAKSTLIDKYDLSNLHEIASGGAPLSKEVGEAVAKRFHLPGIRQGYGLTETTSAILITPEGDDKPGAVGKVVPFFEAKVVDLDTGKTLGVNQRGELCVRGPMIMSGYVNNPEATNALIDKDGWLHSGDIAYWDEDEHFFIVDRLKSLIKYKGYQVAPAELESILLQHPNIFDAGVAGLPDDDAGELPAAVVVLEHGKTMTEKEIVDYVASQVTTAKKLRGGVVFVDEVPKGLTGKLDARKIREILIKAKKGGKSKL
Structure (SMILES),composite z-score (Albumin (Bos taurus)),composite Z-score [1],composite z-score [2],composite z-score [3],composite z-score [4],composite z-score [5],composite z-score [6],composite z-score (Sam68 (KHDRBS1)),composite z-score [7],composite z-score [8],composite z-score [9],composite z-score [10],composite z-score [11],composite z-score [12],composite z-score [13],composite z-score [14],z-score [15],composite z-score (Lefty1),composite z-score [16],z-score [17]
CCOC(=O)C[C@H]1[C@H](OC(=O)c2ccc(C(=O)c3ccccc3)cc2)[C@@H](NC(=O)c2ccc(-c3ccccc3)cc2)c2cc(OCCCO)ccc2N1C(=O)Cc1ccc(OC)cc1,0.519,-0.153 (inactive),0.16,0.121,0.177,0.93,0.0285,0.512,-0.0479,0.458,0.0658,0.556,0.0784,0.544,0.51,-0.205,0.967,0.374,0.223,0.408 (inactive)
COc1cc(OC)c(C(O)C2C=CC3C(=O)N(Cc4ccccc4)C(=O)C3N2n2cnnc2)cc1Br (stereo not given),0.725,-0.395 (inactive),0.056,-0.0398,0.377,1.64,0.953,1.2,-1.15,0.756,2.21,1.17,0.381,0.973,1.03,-0.148,-1.08,0.363,1.02,0.647 (inactive)
C=C(C(=O)CC[C@H](OC(=O)c1ccccc1-c1ccccc1C(=O)O)c1cccc(OCCO)c1)C(C)C,0.688,-0.302 (inactive),-0.185,-0.162,0.696,0.715,0.2,-0.192,-0.0748,0.0561,0.0001,-0.399,0.0444,0.0591,0.319,0.85,-0.697,0.485,0.36,-0.373 (inactive)
Oc1ccc2cc[n+](Cc3cc4c(cc3Br)OCO4)cc2c1,-1.19,-0.399 (inactive),-0.333,-0.108,0.908,-0.129,-0.127,-0.538,-0.496,-0.985,-0.706,-1.93,-0.947,-1.38,-0.145,-0.387,0.938,-1.15,0.136,-1.13 (inactive)
C=CCN1Cc2ccccc2[C@@H]2OC(c3ccc(OCCCO)cc3)=N[C@]2(CC=C)C1=O,-0.187,1.79 (inactive),0.43,0.147,0.544,3.16,0.585,1.22,1.44,1.1,2.25,1.15,0.68,0.542,1.49,1.57,2.5,1.2,0.667,-1.91 (inactive)
O=C1O[C@@H](c2ccccc2)[C@@H](c2ccccc2)N2[C@@H](c3ccc(O)cc3)[C@]3(C(=O)Nc4ccc(C#CCCO)cc43)[C@@H](C(=O)N3CCN(c4ncccn4)CC3)[C@H]12,-0.777,0.698 (inactive),0.148,-0.457,0.523,0.457,-0.143,1.11,1.14,1.12,1.56,1.14,0.165,0.512,1.37,1.68,-1.25,0.952,0.0869,0.764 (inactive)
